Among all 200,000 compounds or so, about 18,000 (9%) were called active. Cut-off read from the data, not from the text of the source: active = inhibition above about 50%; inactive = the rest. The full list was thinned out, with actives kept by preference.

This test can be described thus: Leishmania major promastigote growth inhibition, primary screen (AID 1063).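 Note: promastigotes grown with compound for 44 hours at 28 °C.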 The settings on record: Leishmania major promastigotes, resazurin fluorescence viability; at 10 µM; hits give high values.
Regarding `COC(=O)COc1ccc(C2NC(=O)NC(C)=C2C(=O)NCc2ccccc2)cc1OC` (configuration not stated), the inhibition was -7.17% (inactive).
For `CCOC(=O)N1CCN(C(=O)C2CCN(S(C)(=O)=O)CC2)CC1`, the inhibition is -5.19% (inactive).
With `CCC(C)(C)NC(=O)CN(C(=O)C(=O)Nc1ccc2c(c1)OCCO2)C(C)(C)CC` the figure was 9.2% (inactive); with `CC1(C)C2CC=C(/C=N/NC(=O)C3CC3)C1C2` (configuration not stated), 99.3% (active).
With `COc1cccc(C(O)Cc2nc3ccccc3n2C)c1OC` (configuration not stated) the figure was 9.44% (inactive).
With `CCC(c1nnnn1C1CCCC1)N1CCN(C(=O)c2ccco2)CC1` (configuration not stated) the figure was -6.05% (inactive); with `O=C(CSc1cccc[n+]1[O-])NCCCc1ccccc1`, 1.17% (inactive).
On to `CCN1CCCC1Cn1cnc2c([nH]c3cc(OC)ccc32)c1=O` (configuration not stated), for which the inhibition is 10.5% (inactive).
With `Cc1ccc2c(c1)C1CN(C)CCC1N2C(=S)Nc1ccc(Cl)cc1Cl` (configuration not stated) the figure was 31.9% (inactive).
With `CCCCN(CC(=O)NC(C)(C)C)C(=O)C(=O)Nc1ccc2c(c1)OCCO2` the figure was -6.64% (inactive); with `CCCCOc1ccc(CSC(=N)N)cc1[N+](=O)[O-]`, 100% (active).
Regarding `CCC(C)(C)n1nnnc1C(c1ccccc1OC)N1CCSCC1` (configuration not stated), the inhibition was 6.66% (inactive).
With `Cc1nc([N+](=O)[O-])cn1CC(=O)Nc1ccc2c(c1)OCO2` the figure was -4.99% (inactive); with `COc1ccc(-n2cnc3cc(NCc4ccco4)ccc32)cc1`, 90.2% (active).
With `Cc1csc(OCC(=O)Nc2ccc(C)c(C)c2)n1` the figure was -3.8% (inactive); with `COCCn1c(=O)[nH]c(=O)c2cc(C(=O)c3cc(OC)ccc3O)cnc21`, 0.78% (inactive); with `Cc1nn(-c2ccccc2)c(Cl)c1C(=O)Nc1ccccc1`, 1.56% (inactive).
With `CC1CCCN(CCOCCOc2ccccc2-c2ccccc2)C1` (configuration not stated) the figure was 98.6% (active); with `C=C(C)Cn1c(C)cc(C)c(S(=O)(=O)c2ccccc2C)c1=O`, 96% (active); with `COCCNCCOCCOc1cccc(OC)c1`, 1.86% (inactive).
For `Cc1cc(NC(=O)CSc2nccn2-c2ccc([N+](=O)[O-])cc2)no1`, the inhibition was -2.13% (inactive).
With `O=C(Nc1cccc2ccccc12)N1CCN(Cc2ccc3c(c2)OCO3)CC1` the figure was 24.5% (inactive).
With `O=c1cc(O)c(-c2cccc(C(F)(F)F)c2)c(Cl)[nH]1` the figure was 16.3% (inactive).
With `C/C(=N/OC(=O)c1c(-c2c(F)cccc2Cl)noc1C)c1cnccn1` the figure was 0.04% (inactive); with `O=C(O)CSc1nnc(-c2ccc3c(c2)OCO3)n1-c1ccccc1`, -2.94% (inactive); with `CCN1CCN(C(=O)C2(NC(=O)Nc3cccc(F)c3)CCCCC2)CC1`, 29.9% (inactive).
With `CCCn1c(=NC(C)=O)c(C(=O)OCC)cc2c(=O)n3ccccc3nc21`, the inhibition is 7.11% (inactive).
With `CCc1ccc(-c2nn(-c3ccccc3)cc2CSC(=N)N)cc1` the figure was 100% (active); with `Cc1cnc(C(=O)OCC(=O)NCCCc2ccccc2)cn1`, -4.28% (inactive); with `O=C(c1ccc(OC2CCN(Cc3ccccn3)CC2)cc1)N1CCCCCC1`, 39.9% (inactive).
With `O=C(O)Cc1ccc(NCc2ccccc2Cl)cc1` the figure was -1.01% (inactive); with `Cc1ccc(NC(=O)CN2CCc3ccccc3C2)cc1`, -2.33% (inactive).
With `O=C(CCN1C(=O)/C(=C/c2cccs2)SC1=S)NNC(=O)c1cccc(O)c1` the figure was -5.28% (inactive); with `CC1=CC=CN2C1=NC(=O)CC2(C)C(=O)N(CC(=O)NC1CCCC1)c1ccccc1C` (configuration not stated), 2.29% (inactive); with `CC(C)c1nc(CNC(=O)CC2C(=O)NCCN2Cc2ccoc2)cs1` (configuration not stated), -2.52% (inactive).
For `O=c1cc(CN2CCN(c3cccc(Cl)c3)CC2)c2cc3c(cc2o1)CCCC3`, the inhibition was 5.66% (inactive).
With `COc1cccc(NC(=O)c2ccc3c(SCC(=O)O)c4c(nc3c2)CCCC4)c1` the figure was 7.5% (inactive); with `COc1ccc(-c2cc(C)nc3nc(N)nn23)cc1`, 0.56% (inactive).
With `COc1ccc(-c2nc3cnccn3c2NC(C)(C)CC(C)(C)C)cc1O` the figure was 32.8% (inactive).
With `CCOc1cc(CNCCN(C)C)c(Cl)cc1OCC(=O)NCCc1ccccc1` the figure was 99% (active); with `O=C(NCc1ccccc1)C1CCCN(c2nc3ccsc3c(=O)s2)C1` (configuration not stated), -5.75% (inactive).
`O=c1[nH]c(=S)[nH]c2[nH]c(=S)[nH]c12`: the inhibition was 7.12% (inactive).
With `O=C(NNC1=C(C(=O)C(F)(F)F)CCC1)c1ccncc1` the figure was -0.87% (inactive); with `Cc1ccc2nc(C)cc(N/N=C/c3ccc(F)cc3)c2c1`, 7.72% (inactive).
For `COc1ccc(OCC(=O)Nc2ccc(N3CCC(C)CC3)cc2)cc1`, the inhibition was 8.72% (inactive).
With `O=C(NCCN1CCOCC1)Nc1cccc(Cl)c1` the figure was -0.08% (inactive); with `CC(=O)n1cc([C@H]2C=C(C(=O)N3CCOCC3)O[C@@H](OCc3ccc(CO)cc3)C2)c2ccccc21`, 0.43% (inactive).
With `CS(=O)(=O)n1nc(-c2ccccc2)nc1NCc1ccco1` the figure was -5.02% (inactive).
With `CCCSC(=S)NC1CCS(=O)(=O)C1` (configuration not stated) the figure was 100% (active); with `O=C(Nc1ccc2nc3n(c(=O)c2c1)CCCCC3)c1ccccc1Cl`, 0.22% (inactive).
`CC(=O)NC1C(Oc2ccc(C)cc2)OC2COC(c3ccco3)OC2C1O` (configuration not stated): the inhibition was 54.2% (active).
Regarding `Cc1ccc2nc(-c3ccc(NC(=O)c4cccnc4)cc3)oc2c1`, the inhibition was -5.33% (inactive).
With `Cn1c(=O)c2cc(S(=O)(=O)NCCC(=O)Nc3ccc(F)cc3F)ccc2n(C)c1=O` the figure was 8.04% (inactive); with `CCOC(=O)c1sc2nc(CSc3ccccc3)[nH]c(=O)c2c1C`, 14.1% (inactive).
With `O=C(CN(C(=O)c1csnn1)c1cccc(F)c1)NCc1ccc(F)cc1` the figure was -3.27% (inactive).
`CCc1ccc(NC(=O)Cn2nc(C)c([N+](=O)[O-])c2C)cc1`: the inhibition is 6.59% (inactive).
With `Cc1cc([N+](=O)[O-])nn1Cc1ccc(F)cc1` the figure was 10.1% (inactive); with `COc1cc(OC)cc(C(=O)NCCSCc2ccco2)c1`, -3.35% (inactive); with `CC(=O)Nc1ccc(C(=O)CSc2nc3ccc(C)cc3[nH]2)cc1`, 52.9% (active).
With `O=C1N/C(=C/c2cccs2)C(=O)N1Cc1ccc(F)cc1` the figure was -5.2% (inactive).
With `Cc1nc2ccccc2cc1C(=O)N/N=C/c1ccc([N+](=O)[O-])cc1` the figure was -3.55% (inactive).
In the case of `NC(=O)c1ccc(N2CCOCC2)nc1`, the inhibition is 2.59% (inactive).

The values above are taken from PubChem BioAssay AID1063 (University of Pittsburgh Molecular Library Screening Center, 2008).
